Values joined by “and” are separate entries in the source; they are usually repeats but may differ in a detail not shown here. Equal values may be shown once. Records with an inconclusive call do not appear. Where a structure was tested more than once in an assay, its records may differ in their call. Active and inactive are the calls of the source. Unless noted, calls follow the shape of the dose curve; as a rule, active = well fitted curve in the direction sought with a large enough effect in the repeat runs; inconclusive = weak or mixed curves; inactive = no such curve, though single readings can be large; an effect the other way counts as inactive or inconclusive.
What was measured:
[1] = qHTS assay for small molecules that induce genotoxicity in human embryonic kidney cells expressing luciferase-tagged ATAD5 (AID 651632); also: nearly all actives have a fitted effect of over 15% in size; also: potency is read from the fitted curve at half-maximal effect
Summary of the method: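 HEK293T cells carrying a luciferase reporter tagged to ATAD5 were exposed to compound or DMSO vehicle for 16 hr at 37C, 5% CO2. Amplite was added, and after 30 min at room temperature luciferase activity was read as a marker of ATAD5 induction.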

[2] = qHTS assay for small molecule agonists of the p53 signaling pathway - cell viability (AID 651633; calls by dose curve; also: nearly all actives have a fitted effect of over 30% in size; also: potency is read from the fitted curve at half-maximal effect)
Summary of the method: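 Viability counter-read: CellTiter-Glo luminescence (30 min, room temperature) in the same p53RE-bla plates. These plates had been exposed to compounds for 16 h at 37 C.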

[3] = qHTS assay for small molecules that induce genotoxicity in human embryonic kidney cells expressing luciferase-tagged ATAD5 - cell viability (AID 651634; calls by dose curve; also: nearly all actives have a fitted effect of over 25% in size; also: potency is read from the fitted curve at half-maximal effect)
Summary of the method: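 HEK293T cells expressing luciferase-tagged ATAD5 were exposed to compound or DMSO for 15.5 hr at 37C, 5% CO2. Viability was then read as live-cell protease activity by CellTiter-Fluor fluorescence after 30 min at 37C.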

[4] = qHTS assay for small molecule disruptors of the mitochondrial membrane potential - cell viability (AID 720634; calls by dose curve; also: nearly all actives have a fitted effect of over 20% in size; also: potency is read from the fitted curve at half-maximal effect)
Summary of the method: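 HepG2 cells seeded overnight at 37 C, then exposed to compound or DMSO for 1 hr at 37 C, 5% CO2. m-MPI dye added, then CellTiter-Glo for 30 min at room temperature; viability read as ATP luminescence.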

[5] = qHTS assay for small molecule disruptors of the mitochondrial membrane potential (AID 720635); also: potency is read from the fitted curve at half-maximal effect
Summary of the method: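 Mitochondrial membrane potential tracked with Mito-MPS dye, red aggregates (ex 540/em 590 nm) against green monomers (ex 490/em 535 nm). Compound treatment 1 hr at 37C, dye 30 min in HepG2.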

[6] = qHTS assay to test for compound auto fluorescence at 590 nm (red) in HepG2 cells (AID 720674)
Summary of the method: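 We screened compounds on adherent HepG2 cells, incubating them for an hour at 37 C in 5% CO2 before reading emission at 590 nm under 540 nm excitation; values reflect equivalence to Rose Bengal sodium fluorescence.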

[7] = qHTS assay to test for compound auto fluorescence at 535 nm (green) in HepG2 cells (AID 720675)
[8] = qHTS assay to test for compound auto fluorescence at 590 nm (red) in HEK293 cells (AID 720679)
Summary of the method: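 Each well held 2,000 HEK293 cells in medium containing 10% dialyzed FBS. Following 4-5 hr attachment at 37C, 23 nL test compound or DMSO was added; plates sat overnight, and red fluorescence (540/590nm) was recorded.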

[9] = qHTS assay to test for compound auto fluorescence at 460 nm (blue) in HEK293 cells (AID 720678)
Summary of the method: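 Cells were seeded and left to adhere for 4-5 hr at 37C. Compounds were then pin-transferred. After an overnight incubation at 37C under 5% CO2, intrinsic fluorescence at 405/460 nm was measured and referenced to triamterene.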

Measured: Potency

CCCCCCC[CH2][Sn]([Cl])([Cl])[CH2]CCCCCCC
active: [2] 15.3 µM | [5] 48.5 µM
not listed: [9]
inactive: all other assays above

Cc1ccc(C)c2ccccc12
inactive: all assays above

O=c1[nH]c(Cl)c(Cl)cc1Cl
active: [5] 54.5 µM
inactive: all other assays above

CCC(OC(C)=O)C(CC(C)NC)(c1ccccc1)c1ccccc1 (stereo unspecified)
active: [2] 69.2 µM | [5] 49 µM
inactive: all other assays above

C=C(C)C(=O)[O][Sn]([CH2]CCC)([CH2]CCC)[CH2]CCC
active: [2] 0.611 µM | [3] 611 nM | [4] 3.86 µM | [5] 0.0611 µM
inactive: all other assays above

CC(Cc1ccc(OCC(=O)O)cc1)NCC(O)c1csc(C(F)(F)F)n1 (stereo unspecified)
not listed: [6]
inactive: all other assays above

COP(=S)(OC)Oc1nc(Cl)c(Cl)cc1Cl
active: [5] 48.5 µM
inactive: all other assays above

CCn1cc[n+](C)c1 (tested in a mixture with another compound)
not listed: [6]
inactive: all other assays above

CCCCc1ccccc1
inactive: all assays above

CC(C)N(C(=O)CCl)c1ccccc1
active: [3] 27.3 µM and 38.6 µM
inactive and 30.6 µM (active): [2]
inactive: all other assays above

CN(C)C(=S)SSC(=S)N(C)C
active: [1] 19.1 µM | [2] 29.8 µM and 26.9 µM and 27.3 µM | [3] 6.68 µM and 26.9 µM | [5] 335 nM and 30.2 µM and 54.5 nM
inactive: all other assays above

N#CC(C#N)=NNc1cccc(Cl)c1
active: [2] 0.864 µM | [3] 7700 nM | [5] 0.109 µM
inactive: all other assays above

S=C=Nc1ccccc1
active: [5] 28.2 µM
inactive: all other assays above

COP(=S)(NC(C)C)Oc1ccc(C)cc1[N+](=O)[O-] (stereo unspecified)
active: [5] 24.3 µM
not listed: [9]
inactive: all other assays above

CCOP(=S)(OCC)SC(CCl)N1C(=O)c2ccccc2C1=O (stereo unspecified)
not listed: [4] | [5]
inactive: all other assays above

Clc1cc(Cl)c(-c2cc(Cl)c(Cl)cc2Cl)cc1Cl
not listed: [5]
inactive: all other assays above

CCNS(=O)(=O)C(F)(F)C(F)(F)C(F)(F)C(F)(F)C(F)(F)C(F)(F)C(F)(F)C(F)(F)F
active: [4] 5.22 µM | [5] 1.85 µM
not listed: [3] | [9]
inactive: all other assays above

O=[N+]([O-])c1cccc2cccc([N+](=O)[O-])c12
active: [5] 9.73 µM
not listed: [4]
inactive: all other assays above

O=[N+]([O-])C(Br)Br
not listed: [3] | [4] | [5]
inactive: all other assays above

O=S(=O)(NS(=O)(=O)C(F)(F)F)C(F)(F)F
not listed: [5]
inactive: all other assays above

Cc1ccn2nc(S(=O)(=O)Nc3c(F)cccc3F)nc2n1
not listed: [5] | [6]
inactive: all other assays above

ClC1=C(Cl)[C@]2(Cl)[C@H]3[C@H]([C@@H]4C=C[C@H]3C4)[C@@]1(Cl)C2(Cl)Cl
active: [2] 30.6 µM and 61.1 µM | [5] 30.6 µM and 17.2 µM
not listed: [6]
inactive: all other assays above

From PubChem BioAssay (Tox21)
